This passage reports growth results from PubChem BioAssay (NCI).

This is part of a sample that, as a whole, favours compounds with a hit. Of some 83,000 tested, about 20% had one in any assay.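 The endpoint reported here, percent growth, reads 100 for growth as untreated, 0 for no net growth and -100 for all cells dead.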 Unmarked numbers belong to inactive results. Activity calls are given as the source filed them. Rule for the calls: active = growth percent below 10; inactive = the rest.

Holding throughout (assay): NCI-60 one-dose screen, 48 h (100 = growth as untreated, 0 = no growth, -100 = all killed)
Conditions in all cases: 10 µM unless noted

Assay [1] has as its system HCT-15 colon.
Assay [2] concerns HT29 colon.
Assay [3] relates to SNB-75 CNS.
Assay [4] relates to SNB-19 CNS.
For assay [5], the system named is U251 CNS.
The test system of assay [6] is PC-3 prostate.
The subject of assay [7] is SK-MEL-5 melanoma.
For assay [8], the system named is UACC-62 melanoma.
For assay [9], the system named is LOX IMVI melanoma.
In assay [10] the test system is SK-MEL-28 melanoma.
The test system of assay [11] is SK-MEL-2 melanoma.
The test system of assay [12] is EKVX NSCLC.
For assay [13], the system named is SN12C renal.
Assay [14] has as its system UO-31 renal.
In assay [15] the test system is TK-10 renal.
Assay [16] relates to ACHN renal.
The test system of assay [17] is CAKI-1 renal.
Assay [18] concerns A498 renal.
Assay [19] relates to CCRF-CEM leukemia.
Assay [20] has as its system MOLT-4 leukemia.

Regarding `Brc1cccc(-c2cc(-c3ccc4c(c3)OC=CO4)[nH]n2)c1`, the growth in [1] is 21.1%; in assay [2] it was 14%; in [3], 27.5%; in [4] it was 48.6%; in assay [5], 29%; in assay [6] it was 54.1%. Besides, the growth was 22.8% in assay [7]; 52.2% in assay [8]; 45.6% in [9]; 50% in assay [10]; 58.7% in assay [11]; 56.7% in [12]. For the same molecule, the growth in assay [13] is 59.3%; in assay [14] it was 50.4%; in assay [15], 108%; in [16] it was 43.7%; in assay [17], 29.9%; in assay [18], 42.6%. The growth in assay [19] was 22%; in assay [20], 29.2%.
In the case of `CC(Nc1ncnc2ccc(-c3cnc(N)nc3)cc12)c1ccccc1` (stereo not given), the growth in assay [1] was 22.4%; in assay [2], 43.1%; in assay [3], 31.1%; in assay [4], 40%; in assay [5] it was 47%; in assay [6] it was 29.7%. Besides, the growth was 26.4% in assay [7]; 28.5% in assay [8]; 23.8% in assay [9]; 50.2% in assay [10]; 60.8% in assay [11]; 13.5% in assay [12]. For the same molecule, the growth in assay [13] was 22.1%; in [14], 9.12% (active); in assay [15] it was -8.21% (active); in assay [16] it was 16.9%; in assay [17], 16.7%; in assay [18], 11.5%. The growth was 36.4% in assay [19] and 30.3% in assay [20].
As to `CCOC(=O)c1cccc(NC2=C(Cl)C(=O)c3nc(C)ccc3C2=O)c1`, the growth was 72.2% in assay [1]; 116% in assay [2]; 108% in assay [3]; 90.8% in [4]; 103% in assay [5]; 82% in assay [6]. The growth was 98.2% in assay [7]; 95.8% in [8]; 65.1% in assay [9]; 103% in [10]; 105% in assay [11]; 92.1% in [12]. The growth was 95.5% in [13]; 93.1% in assay [14]; 119% in [15]; 96.1% in assay [16]; 108% in assay [17]; 88.8% in assay [18]. Besides, the growth in assay [19] is 15%; in assay [20] it was 48.5%.
As for `C#CCOc1ccc(/C=N/Nc2nc(-c3ccc(OC)cc3)cs2)cc1`, the growth in assay [1] is 80.1%; in [2], 105%; in assay [3], 86.2%; in assay [4], 87.8%; in assay [5], 96.4%; in assay [6] it was 73.1%. Besides, the growth was 70.1% in [7]; 67.1% in assay [8]; 89.7% in [9]; 102% in [10]; 95.8% in assay [11]; 62.8% in assay [12]. The growth in [13] is 78.3%; in assay [14], 66.8%; in [15] it was 101%; in [16], 84.2%; in [17], 66.3%; in [18], 63%. Besides, the results for the growth in assay [19] and in assay [20] were 76.1% and 73.7%, respectively.
As to `O=C(/C=C/c1ccccc1)c1cccc(O)c1`, the growth in assay [1] is 89.3%; in [2], 110%; in assay [3] it was 81.8%; in assay [4], 96.1%; in assay [5], 91.2%; in [6], 94.2%. Besides, the growth in assay [7] is 96.9%; in assay [8], 81.1%; in [9] it was 66.1%; in assay [10], 104%; in assay [11] it was 108%; in assay [12], 98.6%. Besides, the growth was 98.8% in assay [13]; 76.2% in [14]; 108% in [15]; 106% in [16]; 91.5% in assay [17]; 105% in [18]. Also, the growth was 77.8% in [19] and 85.2% in [20].
On to `CCN(CC)c1ccc(/C=N/NC(=O)c2ccc(NS(C)(=O)=O)cc2)c(O)c1`, for which the growth in assay [1] is 20.1%; in [2] it was 27.4%; in [3], 48.1%; in [4], 34.7%; in [5], 23.8%; in assay [6], 31.7%. Further, the growth in assay [7] was 0.13% (active); in assay [8], 0.285% (active); in [9], 0.336% (active); in [10], 23%; in assay [11], 40.7%; in [12], 15.6%. Also, the growth in [13] was 31.4%; in [14], 13.1%; in [15], 47.9%; in [16], 15.9%; in assay [17] it was 18.8%; in [18], 18.9%. Besides, the growth in assay [19] was 6.1% (active); in [20], 9.84% (active).
`CC(C)(C)c1cc(NC(=O)Nc2ccc(-c3cn4c5c(sc4n3)CCc3c[nH]cc3-5)cc2)no1`: the growth in [1] was 5% (active); in [2] it was -66% (active); in [3] it was -12.9% (active); in [4] it was 21.7%; in assay [5], -14.6% (active); in [6] it was 21.9%. The growth in [7] was 19.1%; in assay [8], 49.9%; in assay [9] it was -22.5% (active); in assay [10] it was 23.1%; in assay [11], -11.7% (active); in assay [12], 32.9%. Further, the growth in [13] is 44.2%; in assay [14], 7.92% (active); in [15], 65.2%; in assay [16] it was 21.2%; in assay [17], 13.9%; in assay [18], -17.9% (active). Besides, the growth in [19] is 15.1%; in assay [20] it was -10.8% (active).
Regarding `COc1ccc([C@@H]2C(=O)N(c3cc(OC)c(OC)c(OC)c3)[C@H]2c2ccc(OC)c(O)c2)cc1`, the growth in [1] was 10.8%; in [2], -12% (active); in [3] it was 43.1%; in assay [4], 29.7%; in [5] it was 19.3%; in [6], 29.8%. Further, the growth was -22.9% (active) in assay [7]; 29.2% in [8]; 19.4% in [9]; 67.8% in assay [10]; 21.3% in [11]; 48.4% in assay [12]. The growth in [13] was 27.3%; in assay [14], 25.4%; in assay [15] it was 113%; in assay [16], 28.3%; in assay [17] it was 21%; in [18], -28.5% (active). Moreover, the growth in assay [19] is 21.5%; in assay [20], 16%.
